This is an account of results in PubChem BioAssay AID651593 (National Center for Advancing Translational Sciences (NCATS), 2012).

Structures are written as SMILES. Hit rate of the full screen: of about 1,100 compounds, about 860 (78%) were called active. Not shown: some 19% with an inconclusive outcome. The set was probably picked from earlier hits. The list shows a part of the results. A number with no mark means an inactive call. Calls come from the whole dose curve; as a rule, active = well fitted activation curve with a large enough effect; inconclusive = small, poorly fitted or top-dose-only effect; inactive = flat fitted curve, though single readings scatter.
Potency is the fitted concentration of half-maximal effect.

The assay can be described thus: qHTS of Nrf2 Activators: Hit Validation in Primary Assay. For activation: 0% is about no effect. Note: nearly all actives have a fitted effect of over 70% in size. Conditions: Nrf2/ARE reporter cell assay; Potency: activation; series mostly up to 46.1 µM; activation: at the top concentration. The essentials:
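Luminescence from Steady-Glo lysis reagent, read after 30 min, reported ARE-luciferase activity in AREc32_fluc stable cells. Compounds were tested at several concentrations, incubated 24 h at 37 °C with 5% CO2 following overnight seeding.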
With `O=C1NC(=Nc2ccccc2)S/C1=C\C=C\c1ccco1`, the Potency is 2.31 µM (active). Regarding `[O-][n+]1onc2c1CCc1c-2nn(-c2ccccc2Cl)[n+]1[O-]`, the Potency was 0.92 µM (active). In the case of `O=C(/C=C/c1cccs1)c1ccco1`, the Potency is 20.6 µM (active). Take `O=[N+]([O-])c1cccc(N2Cc3ccccc3C2)c1`: the Potency was 20.6 µM (active). With `O=[N+]([O-])c1ccc(NN=Cc2ccco2)nc1`, the Potency is 0.731 µM (active). On the same count and under the same terms, then `COC(=O)c1sccc1NC(=O)Nc1ccc(Cl)c(Cl)c1`, with 14.6 µM (active). As to `O=C(COC(=O)/C=C/c1ccco1)Nc1ccc(F)cc1Cl`, the Potency is 5.8 µM (active). With `O=[N+]([O-])c1cc(Cl)cc2c1nc(NCCO)c1ccccc12`, the Potency is 10.3 µM (active). For the compound `Cc1cc(SCC(=O)c2cccs2)nc2ccccc12`, the Potency is 2.59 µM (active). The same measure, in the same setting: the value for `O=C(/C=C/Nc1ccc(F)c(Cl)c1)c1ccco1` was 1.3 µM (active); that for `O=C(CN1CCN(Cc2ccccc2Cl)CC1)N/N=C/C=C/c1ccco1` was 2.59 µM (active). Still for that read-out and setting: the value for `Brc1ccccc1C1N=C(c2ccccc2)NO1` (configuration not stated) was 5.8 µM (active); that for `C/C(=N\NC(=O)c1c[nH]c2ccccc12)c1ccco1` was 3.66 µM (active); that for `CC(=O)OC1(C(C)=O)CCC2C3CC(C(F)(F)F)C4=CC(=O)CCC4(C)C3CCC21C` (configuration not stated) was 4.61 µM (active). In the case of `CN1CCN(CCCNC(=O)c2cc3c(=O)n(C)c4ccccc4c3s2)CC1`, the Potency was 8.2 µM (active).

In the case of `O=C(c1ccc(S(=O)(=O)Cc2cc(F)ccc2F)c([N+](=O)[O-])c1)N1CCCC1`, the Potency is 7.31 µM (active). For the compound `CNC(=O)c1ccsc1NC(=O)c1ccc(Cl)s1`, the Potency is 7.31 µM (active). In the case of `O=C(C=Cc1ccco1)c1ccc2ccccc2c1`, the Potency is 2.59 µM (active).

Consider `Clc1cccc(Cc2c(-c3ccco3)nc3c4ccccc4ccn23)c1`, for which the Potency is 8.2 µM (active). As to `CCN(C(=O)Cn1nnc2sc(-c3ccccc3)cc2c1=O)c1cccc(C)c1`, the Potency is 2.31 µM (active). `O=C1C(=C2CCc3ccccc32)Cc2ccccc21`: the Potency was 1.03 µM (active). For `COC(=O)C1=C(C)N(C)C(=O)/C1=C\c1ccco1`, the Potency is 2.06 µM (active).

Consider `NC(=O)c1oc2ccccc2c1NC(=O)c1ccccc1`, for which the Potency is 2.59 µM (active). `Cc1c(CN(C)C)c2c(n1C)C(=O)c1ccc(Br)cc1-2`: the Potency was 5.17 µM (active). For the compound `O=C(NC(=S)Nc1ccc(Br)cn1)c1cccs1`, the Potency was 2.91 µM (active). Same read-out and setting: the value for `C=C(C)CNC(=S)N/N=C(\C)c1ccc(Cl)s1` was 2.59 µM (active); that for `Clc1cccc(Cl)c1/C=N\Nc1nccs1` was 9.2 µM (active); that for `C=CCn1c(=NC(=O)c2cc(Cl)sc2Cl)sc2cc(S(N)(=O)=O)ccc21` was 2.31 µM (active). For `CS(=O)(=O)c1nc(S(=O)(=O)c2ccc(Cl)cc2)c(N2CCC3(CC2)OCCO3)s1`, the Potency is 9.2 µM (active). Take `Cc1csc(NC(=O)c2cc(-c3ccco3)nc3ccccc23)n1`: the Potency was 2.59 µM (active). With `O=C1C(=Cc2cccc(Cl)c2)Cc2ccccc21`, the Potency was 4.61 µM (active). As for `O=C(CNC(=S)NC(=O)c1ccccc1Br)c1ccccc1`, the “activation” value is 27.2%. For the compound `O=c1oc2ccc(Cl)cc2nc1/C=C(\O)c1cccs1`, the Potency is 14.6 µM (active). For the compound `O=C(Nc1nnc(-c2ccccc2F)s1)C1CCCO1` (configuration not stated), the Potency is 7.31 µM (active). Regarding `Cc1cc(C)c(C#N)c(SCC(=O)c2ccccc2)n1`, the Potency is 14.6 µM (active). With `CS(=O)(=O)c1nc(S(=O)(=O)c2ccc(Cl)cc2)c(N2CCN(CCO)CC2)s1`, the Potency was 8.2 µM (active). For the compound `CCCc1c(C(=O)N/N=C/c2cccs2)nnn1-c1nonc1N`, the Potency is 4.11 µM (active). Consider `CCn1nc(C(=O)Nc2cccc3ccccc23)c(Cl)c1Cl`, for which the Potency is 18.4 µM (active). As for `COc1ccc([C@H]2Cc3cccc(O)c3C(=O)O2)cc1O`, the “activation” value was 4.39%. For the compound `O=C(/C=C/c1ccco1)Nc1cccc(S(=O)(=O)N2CCOCC2)c1`, the Potency was 8.2 µM (active). For `c1ccc(N2CC3CCc4ccccc4C3=N2)cc1` (configuration not stated), the Potency was 5.8 µM (active). On to `O=C(Nc1nnc(-c2cccs2)s1)c1cccc(F)c1`, for which the Potency was 2.31 µM (active).

With `Cc1c(=O)n(OCc2ccc(Cl)cc2)c2ccccc2[n+]1[O-]`, the Potency is 1.64 µM (active). Same read-out and setting: the value for `Cc1cc(NC(=O)Nc2cc(Cl)sc2Cl)no1` was 4.11 µM (active). On to `Nc1nc(Nc2cccc(Cl)c2)nc(NCCO)c1[N+](=O)[O-]`, for which the Potency was 2.59 µM (active). Turning to `COc1ccc([N+](=O)[O-])cc1NC(=O)c1ccco1`, the Potency was 5.17 µM (active). Turning to `Cn1c(N/N=C/c2cccs2)cc(=O)n(C)c1=O`, the Potency was 2.59 µM (active).

In the case of `Cc1cccc(NC(=S)NC(=O)c2ccc(Br)o2)c1`, the Potency was 10.3 µM (active).

As for `Cc1ccccc1NC(=O)/C(C#N)=C\c1ccsc1`, the Potency is 3.66 µM (active). In the case of `O=c1cc(-c2ccccc2)oc2ccc(Cl)cc12`, the Potency was 3.26 µM (active). Regarding `CSc1c(C#N)c(N)nc2sc(C(=O)c3ccccc3)c(N)c12`, the Potency is 4.61 µM (active). For `COC(=O)c1c(NC(=O)c2ccco2)sc(C)c1C`, the Potency is 2.59 µM (active). On to `Cc1ccccc1CS(=O)(=O)c1cnc2ccccc2n1`, for which the Potency was 16.4 µM (active). As for `COC(=O)c1ccc(Cl)cc1NC(=O)/C=C/c1ccc(C)o1`, the Potency was 2.06 µM (active). Same read-out and setting: the value for `O=C(CN1CC(=O)Oc2ccccc21)OCC(=O)c1ccc(F)cc1` was 18.4 µM (active); that for `N#Cc1cccn1-c1nccc(-c2cccs2)n1` was 4.61 µM (active).

For the compound `Cc1ccc2cc3c(NC(=O)c4ccco4)nn(C)c3nc2c1`, the Potency is 2.59 µM (active). Take `COC(=O)c1sccc1NC(=O)c1cccc(OC)c1`: the Potency was 7.31 µM (active).

Turning to `N#CC1=C(N)Oc2c(ccc3ccccc23)C1c1ccsc1` (configuration not stated), the “activation” value is 23.4%. Consider `N#C/C(=C\c1c(Oc2ccc(Cl)cc2)nc2ccccn2c1=O)C(=O)NC1CCS(=O)(=O)C1` (configuration not stated), for which the Potency is 2.06 µM (active). The same measure, in the same setting: then `Cc1ccc(Cn2c(/C=C/c3ccco3)nc3ccccc32)cc1`, with 2.31 µM (active); and `COc1ccc(Cl)cc1C(=O)O/N=C(\N)c1ccccn1`, with 2.91 µM (active); and `Clc1ccc(Br)cc1-c1nc(-c2ccncc2)no1`, with 4.61 µM (active). `Cn1c(NC(=O)/C=C/c2ccccc2)cc(=O)n(C)c1=O`: the Potency is 20.6 µM (active). As for `O=C(/C=C/c1ccco1)Nc1cccnc1Cl`, the Potency was 1.46 µM (active). On the same count and under the same terms, the value for `Nc1ccccc1C=C1Cc2ccccc2C1=O` was 3.66 µM (active); that for `O=C(Nc1ncnc2sc3c(c12)CCC3)c1ccco1` was 0.291 µM (active); that for `O=C(CSc1nc2ccccc2s1)N/N=C/c1ccco1` was 8.2 µM (active).

For the compound `COC(=O)c1c(NC(=O)/C=C/C(=O)O)sc(C)c1-c1ccc(C(C)C)cc1`, the Potency is 10.3 µM (active).

`COc1ccc(Cl)cc1NC(=O)CCS(=O)(=O)c1cccc2nonc12`: the Potency is 16.4 µM (active). With `Cc1sc2ncnc(Sc3nnnn3-c3ccccc3)c2c1C`, the “activation” value was 15.9%. Turning to `Clc1nnc(NN=C2CCCC2)c2ccccc12`, the Potency is 4.61 µM (active).

Consider `COc1cc(OC)cc(C(=O)O/N=C(\N)c2cccc(C)c2)c1`, for which the “activation” value was 21.2%. On to `CCOC(=O)c1sc(NC(=O)c2ccco2)nc1C`, for which the Potency was 2.59 µM (active). `O=C(/C=C/c1ccc2c(c1)OCO2)c1ccc(O)cc1O`: the Potency was 14.6 µM (active). As to `COC(=O)c1c(NC(=O)c2ccccc2)sc(C(N)=O)c1C`, the Potency is 1.46 µM (active).

`COc1ccc(Cc2c(-c3ccccc3)nc3c4ccccc4ccn23)c(C)c1`: the Potency was 6.51 µM (active). In the case of `O=C(CSc1ccc(-c2ccco2)nn1)N1CCCCCC1`, the Potency is 0.517 µM (active). As for `O=C(Nc1nnc(-c2cccs2)s1)C1CC1`, the Potency is 9.2 µM (active). With `Cc1cc(-c2sccc2Br)nc(-n2cccc2)n1`, the Potency is 3.66 µM (active). As to `CCC(CC)c1nnc(NC(=O)/C=C/c2ccco2)s1`, the Potency was 1.46 µM (active).

As to `O=C(Nc1ccccc1C(=O)N/N=C/c1ccco1)c1ccccc1`, the Potency is 2.31 µM (active).

Turning to `COc1ccc(-c2nnc3c4ccccc4c(C)nn23)cc1`, the Potency is 3.66 µM (active). `COC(=O)c1ccccc1NC(=O)c1cccs1`: the Potency is 14.6 µM (active). On to `O=[N+]([O-])c1ccc(/C=N/Nc2ccc3ccccc3c2)o1`, for which the Potency was 2.91 µM (active). For `c1cncc(-c2nc(NCc3ccco3)c3ccccc3n2)c1`, the Potency was 5.17 µM (active). Consider `COc1cc(OC)c(NC(=O)c2ccco2)cc1Cl`, for which the Potency was 13 µM (active).

As to `Cc1csc(NC(=O)/C=C/c2ccco2)n1`, the Potency is 4.11 µM (active). `CNS(=O)(=O)c1ccc2nc(NC(=O)/C=C/c3ccco3)sc2c1`: the Potency was 1.84 µM (active). For the compound `O=c1c2cc3c(=O)n(-c4ccccc4O)c(=O)c3cc2c(=O)n1-c1ccccc1O`, the “activation” value is 3.75%. With `O=C(Nc1nc2ccccc2[nH]1)c1cccc([N+](=O)[O-])c1`, the Potency is 2.06 µM (active). Still for that read-out and setting: then `Cn1c(=O)n(CCc2ccccc2)c(=O)c2c1nc1n2CCN1Cc1ccco1`, with 2.31 µM (active); and `O=C(Nc1nc2ccccc2[nH]1)c1ccc(Cl)c([N+](=O)[O-])c1`, with 20.6 µM (active); and `Cn1c(N)c(C(=O)COC(=O)c2nc(Cl)ccc2Cl)c(=O)n(C)c1=O`, with 1.46 µM (active). `CC(/C=N/NC(=O)Cc1cccn1C)=C\c1ccco1`: the Potency was 1.46 µM (active).

`O=C(CSc1ncnc2c1oc1ccccc12)c1cccs1`: the Potency was 5.17 µM (active). For the compound `Cc1nc2nc(-c3ccccc3)nn2c(C)c1Cl`, the Potency is 4.11 µM (active). `O=[N+]([O-])c1ccccc1N/N=C/c1c[nH]c2ccccc12`: the Potency was 2.59 µM (active). Regarding `O=C(/C=C/c1ccc(-c2ccccc2[N+](=O)[O-])o1)c1ccc(Br)cc1`, the Potency was 1.84 µM (active).

Take `O=[N+]([O-])c1ccc(Cl)cc1N/N=C/c1ccncc1`: the Potency is 0.731 µM (active). On to `C=CCn1c(SCC(C)=O)nc2scc(-c3ccco3)c2c1=O`, for which the Potency was 0.731 µM (active). For the compound `N/C(=N\OC(=O)/C=C/c1ccccc1)c1cccnc1`, the Potency is 20.6 µM (active). Take `N/C(=N\OC(=O)c1cc(Cl)ccc1Cl)c1cccnc1`: the Potency is 2.59 µM (active). With `CCOC(=O)C(=Cc1ccccc1OC)C(=O)OCC`, the Potency was 16.4 µM (active). For `O=C(NC(=S)Nc1cccc2cccnc12)c1cccs1`, the Potency is 2.91 µM (active). In the case of `O=C(Nc1nccc(-c2cccs2)n1)c1cccs1`, the Potency was 2.59 µM (active). Same read-out and setting: the value for `O=C(Nc1cc(Cl)ccc1-n1cncn1)c1ccco1` was 10.3 µM (active).
